Among the test systems are NCI-H23 lung; NCI-H226 lung; NCI-H322M lung; HOP-62 NSCLC; NCI-H460 lung; HOP-92 NSCLC; NCI-H522 lung; A549/ATCC NSCLC; 786-0 renal; COLO 205 colon.
What all share (assay): NCI-60 one-dose screen, 48 h (100 = growth as untreated, 0 = no growth, -100 = all killed)
Common to all, as to settings: 10 µM unless noted

Structures are written as SMILES. Compounds without any hit were thinned out: in the full panel of roughly 83,000, 20% have a hit.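 Assay: single dose, 48 h. Readout: percent growth (0 = no net growth; negative = cell death). Active: <10.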 Values without a mark were called inactive. Activity calls are given as the source filed them.

With `COc1ccc(N)c(N)c1`, the growth is 96.4% with NCI-H23 lung; 113% in the assay on NCI-H226 lung; 95.4% in the assay with NCI-H322M lung; 105% in the assay on HOP-62 NSCLC; 105% in the assay on NCI-H460 lung; 92.5% in the assay with HOP-92 NSCLC. The growth with NCI-H522 lung was 81.4%; in the assay on A549/ATCC NSCLC it was 98.1%; in the assay with 786-0 renal, 102%; with COLO 205 colon, 105%.

With `COc1nc2ccc(C)cc2cc1-c1nc2c(cnn2-c2ccc(Br)cc2)c(=O)[nH]1`, the growth with NCI-H23 lung was 44.9%; with NCI-H226 lung, 57.5%; in the assay on NCI-H322M lung, 72.7%; with HOP-62 NSCLC it was 45.5%; with NCI-H460 lung, 27.1%; in the assay on HOP-92 NSCLC, 51.6%. The growth is 3.48% (active) in the assay on NCI-H522 lung, 57.7% in the assay on A549/ATCC NSCLC, 41.5% in the assay with 786-0 renal and 74.2% with COLO 205 colon.

`Cc1cccc2c1S/C(=C/c1ccc([N+](=O)[O-])cc1)C2=O`: the growth in the assay with NCI-H23 lung was 91.3%; with NCI-H226 lung, 86.6%; in the assay on NCI-H322M lung, 96.3%; in the assay on HOP-62 NSCLC, 92.5%; in the assay on NCI-H460 lung, 106%; in the assay with HOP-92 NSCLC, 105%. Besides, the growth was 93.1% in the assay on NCI-H522 lung, 106% in the assay on A549/ATCC NSCLC, 106% in the assay with 786-0 renal and 114% in the assay with COLO 205 colon.

Turning to `Cn1cc(-c2cc3ncnc(Nc4ccc(CC(=O)Nc5cc(C(C)(C)C)nn5C)cc4)c3s2)cn1`, the growth is 60% in the assay on NCI-H23 lung; 38% with NCI-H226 lung; 46.4% with NCI-H322M lung; 71% with HOP-62 NSCLC; 43.5% with NCI-H460 lung; 70% in the assay with HOP-92 NSCLC. Further, the growth in the assay on NCI-H522 lung was 41.5%; in the assay on A549/ATCC NSCLC it was 42.1%; in the assay on 786-0 renal, 43.7%; in the assay on COLO 205 colon, 52.9%.

For the compound `CNC(C)[C@H]1CCC2C3CCC4C[C@@H](N(C)C(=O)c5ccccc5)CC[C@]4(C)C3CC[C@@]21C` (stereo not given in full), the growth is 40.9% in the assay on NCI-H23 lung; 80.3% with NCI-H226 lung; 12.6% in the assay with NCI-H322M lung; 38.4% in the assay on HOP-62 NSCLC; -7.41% (active) in the assay with NCI-H460 lung; 19.2% in the assay with HOP-92 NSCLC. Also, the growth with NCI-H522 lung is 69.5%; in the assay on A549/ATCC NSCLC, 39.9%; in the assay on 786-0 renal, 40.1%; in the assay on COLO 205 colon, -79.3% (active).

Regarding `CC1Cc2ccccc2N1NC(=O)c1ccc(Cl)c(S(N)(=O)=O)c1` (stereo not given), the growth was 96.8% in the assay on NCI-H23 lung; 97.8% in the assay on NCI-H226 lung; 95.2% in the assay on NCI-H322M lung; 95.8% in the assay on HOP-62 NSCLC; 111% with NCI-H460 lung; 44.9% with HOP-92 NSCLC. Further, the growth in the assay with NCI-H522 lung was 88%; in the assay on A549/ATCC NSCLC, 107%; in the assay on 786-0 renal, 96.6%; in the assay on COLO 205 colon, 108%.

Turning to `O=C(Nc1ccc(-c2nc(-c3cccc(OCCN4CCOCC4)c3)c(-c3ccnc(Br)c3)[nH]2)cc1)c1ccccc1`, the growth is 13.3% in the assay with NCI-H23 lung; 52.8% with NCI-H226 lung; 47.4% in the assay with NCI-H322M lung; -1.45% (active) in the assay on HOP-62 NSCLC; 7.26% (active) in the assay on NCI-H460 lung; 23.2% in the assay with HOP-92 NSCLC. Further, the growth in the assay on NCI-H522 lung is 40.7%; with A549/ATCC NSCLC, 21.9%; in the assay with 786-0 renal, -39.4% (active); in the assay on COLO 205 colon, -25.2% (active).

`CCCCCCNC(=O)Oc1ccc(/C(=C(\C)c2ccc(Cl)cc2)c2ccc(OCCCN(C)C)cc2)cc1`: the growth was 80.5% with NCI-H23 lung; 110% in the assay on NCI-H226 lung; 81.7% in the assay with NCI-H322M lung; 97% in the assay with HOP-62 NSCLC; 32.7% with NCI-H460 lung; 58.6% with HOP-92 NSCLC. The growth in the assay on NCI-H522 lung is 83.7%; with A549/ATCC NSCLC it was 63.5%; in the assay on 786-0 renal it was 56.8%; with COLO 205 colon it was 23.8%.

For the compound `C=C1C(=O)O[C@H]2[C@H]1CC/C(COC(=O)NCCOCCOCC(=O)Nc1ccc(OC)c(C(N)=O)c1O)=C\CC[C@@]1(C)O[C@@H]21`, the growth was 78.5% in the assay with NCI-H23 lung; 89.8% with NCI-H226 lung; 96.9% with NCI-H322M lung; 84% in the assay with HOP-62 NSCLC; 95.8% in the assay on NCI-H460 lung; 24.2% with HOP-92 NSCLC. The growth in the assay with NCI-H522 lung was -11% (active); in the assay with A549/ATCC NSCLC, 84.1%; in the assay with 786-0 renal, 62.1%; with COLO 205 colon it was 8% (active).

With `Cc1ccc(S(=O)(=O)N/N=C/C2(c3ccccc3)CC2)cc1`, the growth is 101% in the assay with NCI-H23 lung; 113% with NCI-H226 lung; 111% in the assay with NCI-H322M lung; 99% in the assay on HOP-62 NSCLC; 95.1% in the assay on NCI-H460 lung; 90.5% with HOP-92 NSCLC. Also, the growth in the assay with NCI-H522 lung is 105%; with A549/ATCC NSCLC, 82%; in the assay on 786-0 renal, 112%; in the assay with COLO 205 colon, 116%.

Take `CN1CCN(c2ccc(-c3cc4c(Nc5ccc(F)c(Cl)c5)ncnn4c3)cn2)CC1`: the growth in the assay with NCI-H23 lung is 102%; in the assay on NCI-H226 lung, 97.7%; in the assay with NCI-H322M lung, 74.7%; in the assay with HOP-62 NSCLC, 106%; in the assay with NCI-H460 lung, 16.1%; in the assay on HOP-92 NSCLC, 107%. The growth in the assay with NCI-H522 lung was 98.6%; with A549/ATCC NSCLC, 85.2%; in the assay with 786-0 renal it was 100%; in the assay on COLO 205 colon it was 105%.

For `COc1cc(C(=O)/C=C/c2sc(Cl)nc2Cl)cc(OC)c1OC`, the growth with NCI-H23 lung was 33.9%; with NCI-H226 lung, 80.5%; in the assay with NCI-H322M lung, 85.4%; with HOP-62 NSCLC, 85%; in the assay on NCI-H460 lung, 83.9%; with HOP-92 NSCLC, 51.4%. The growth was 33.6% in the assay with NCI-H522 lung, 90.6% with A549/ATCC NSCLC, 79.2% in the assay with 786-0 renal and -19.7% (active) with COLO 205 colon.

On to `C=CCc1cc(C)ccc1NC(C(=O)NCC(=O)OC)c1ccccc1` (stereo not given), for which the growth in the assay on NCI-H23 lung is 93.7%; in the assay on NCI-H226 lung, 95.1%; in the assay on NCI-H322M lung it was 95.3%; in the assay with HOP-62 NSCLC, 85.5%; in the assay with NCI-H460 lung it was 116%; in the assay on HOP-92 NSCLC it was 103%. Further, the growth was 96.4% with NCI-H522 lung, 93% in the assay with A549/ATCC NSCLC, 94.1% in the assay on 786-0 renal and 100% with COLO 205 colon.

(Values after PubChem BioAssay (NCI).)
